Hits are enriched below; roughly 4.1% of the tested compounds scored in any of these assays.
CSC inhib: blocks cancer stem cells. cancer stem cell-like cells viability, luminescence. inhibition, % at 7.5 µM. 1.1% of 300,000 active; in the data active = inhibition above about 75%; inconclusive = no clear call, values can overlap the other calls; tested in HMLE shEcad cells
Mdm2 MdmX PPI: inhibitors of human Mdm2/MdmX interaction; O15151+Q00987; SaOS-2 split-luciferase Mdm2/MdmX complementation, luminescence; inhibition, % at 8 µM; AID 485346; 3% of 330,000 active;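 active = inhibition of at least 50% at 8 µM in the primary screen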
aSyn 5UTR inh: 5' untranslated region of α-synuclein, MLPCN primary screen; inhibition, % (tested at 7.5 µM); alpha-synuclein 5'UTR reporter, inhibitor activity; 0.82% of 300,000 active; in the data active = inhibition above about 60%; inconclusive = no clear call, values can overlap the other calls;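 note: H4 neuroglioblastoma cells stably carrying SNCA 5'UTR luciferase fusion; 0% = DMSO wells and 100% = positive control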
Bfl-1 A1 inh: inhibitors of the anti-apoptotic protein A1, read as caspase activation; caspase activation, % (concentration not given with the values); MEF A1-2A-BIM cells, Caspase-Glo 3/7 luminescence, 3 h; percent of clofoctol response, vehicle zero; AID 2462; 0.066% of 330,000 active;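 active = over half of replicate activation scores above 10%, or exactly half above 10 with the replicate mean above 10; inconclusive = replicate mean below 10 yet half the replicates above 10; inactive = over half of replicates below 10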
Beta cell apopt: blocks beta cell apoptosis. INS-1E cytokine-induced death, ATP luminescence, 48 h; percent of positive-control rescue, neutral wells zero. protection from apoptosis, % (no concentration beside the values). 0.8% of 300,000 active;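 active = Every replicate reaches about 75%, or at least half do and their mean reaches it too, limit read from the data; inconclusive = At least half of replicates reach the limit but their mean does not; inactive = Under half of replicates reach the limit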;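 note: 0% = cytokine-treated negative control wells and 100% = positive control rescue; higher means more ATP so stronger rescue from cytokine killing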
Mdm2 MdmX conf: confirmation of human Mdm2/MdmX interaction inhibitors | shares compounds with Mdm2 MdmX PPI | Mdm2-MdmX binding, luminescent assay | inhibition, % at 8 µM | 55% of 10,000 active | AID 489028; in the data active = inhibition above about 40%
FLuc counter: inhibits full-length luciferase, flagging false Mdm2/MdmX hits; SaOS-2 full-length luciferase counterscreen, luminescence; 77% of 6,200 active; shares compounds with Mdm2 MdmX PPI; inhibition, % at 8 µM;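 active = mean inhibition at 8 µM reaching about 37%, which flags the compound as non-specific, limit read from the data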;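 note: p53-null SaOS-2 cells with luciferase driven by a doxycycline-inducible promoter; compound on cells about two nights before reading with doxycycline added after day one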
* = called active by the depositor; ? = inconclusive; · = not tested or not shown.

SMILES	CSC inhib	Mdm2 MdmX PPI	aSyn 5UTR inh	Bfl-1 A1 inh	Beta cell apopt	Mdm2 MdmX conf	others
O=S(=O)(c1ccc(-c2cnc(C3CC3)o2)cc1)N1CCN(c2ccccc2)CC1	-8.7	59.3*	2.6	1.5	8.1	1.6
NC(N)=NS(=O)(=O)c1ccc(NC(=S)NC(=O)c2ccc3c(c2)OCO3)cc1	-9.5	12.9	-0.8	1.1	-6.9	·
Cc1cc(C)c(C#N)c(N2CCN(Cc3ccccc3)CC2)n1	·	-4.4	27.2	·	·	·
CN(Cc1ccccc1)C(=O)c1ccc(NC(=O)C2CCN(C(=O)OC(C)(C)C)CC2)cc1	11.8	75.8*	·	-0.3	3.7	58.5*	FLuc counter=31.6
COc1cc(NC(=O)c2ccc(C)cc2C)ccc1NC(=O)c1cc2ccccc2o1	1.0	84.1*	44.8	15.3*	40.6	62.5*	FLuc counter=38.5*
Cc1ccc(OCC(O)Cn2c(=N)n(Cc3ccccc3)c3ccccc32)cc1 (stereo not given)	33.1	67.4*	6.4	-0.3	49.0	52.3*	FLuc counter=48.8*
CCOc1ccc(CCNC(=O)CCn2ccc3cc(S(=O)(=O)N4CCCC4)ccc32)cc1	-7.6	31.4	7.0	-0.3	4.2	·
Cc1cc(Nc2cccc(Cl)c2)nc(NCc2ccccc2)n1	108.2*	58.6*	20.5	-0.5	106.8*	39.6	FLuc counter=61.9*
O=C(Nc1ccccc1)Nc1nnc(CSCc2ccccc2Cl)s1	·	84.7*	25.9	-0.3	-2.2	47.4*	FLuc counter=66.5*
CCc1cc(-c2[nH]ncc2-c2nc3ccccc3n2C)c(O)cc1O	4.8	16.0	-20.2	0.1	-1.2	·
CC(C)Oc1ccc(S(=O)(=O)N2CCOCC2)cc1NC(=O)C1=NN(c2ccccc2)C(=O)CC1	·	22.3	·	·	·	·
CCc1nc(N2CCN(C(C)=O)CC2)c2c3c(sc2n1)CC(C(C)(C)C)CC3 (stereo not given)	12.1	72.3*	11.1	-1.0	117.7*	25.2	FLuc counter=62.6*
Cc1ccc(/C(=N\O)c2oc3c(C)c4oc(=O)cc(C)c4cc3c2C)cc1	105.3*	73.9*	-1.5	0.4	12.1	29.6
Oc1c(N=NC(=S)Nc2ccccc2F)c2ccccc2n1Cc1cccc(Cl)c1	27.2	58.6*	47.7	0.9	39.6	30.5
CC1(C)CC(=O)C2=C(C1)OC1=C(C(=O)CC(C)(C)C1)C2c1ccc(O)cc1O	29.7	99.5*	-11.1	2.2	101.7*	83.0*	FLuc counter=50.5*
CC1CCCCN1C(=O)CN1C(=O)NC2(CCCCC2C)C1=O (stereo not given)	2.2	-10.9	·	-0.3	-3.5	·
Cc1ccc2nc(/C(C#N)=C/c3ccc(O)c(O)c3)[nH]c2c1	40.0	-0.1	-221.6	-5.0	1.8	·
CC1CCC(NC(=O)C2CCC(CNS(=O)(=O)c3cccc4nsnc34)CC2)CC1 (stereo not given)	-2.9	56.5*	16.9	0.2	1.5	-5.0
CCN(CC)CCNC(=O)c1ccc(NC(=O)C2CCN(c3ncnc4sc(C)c(C)c34)CC2)cc1	10.5	90.9*	-33.6	1.3	0.2	61.0*	FLuc counter=21.9
O=C(Nc1ccccc1Br)C1CC(=O)N(c2ccc3c4c(cccc24)CC3)C1 (stereo not given)	40.7	50.4*	-12.4	0.1	-14.3	57.1*	FLuc counter=65.3*
CCOc1ccccc1N1CCN(C(=O)c2ccncc2)CC1	·	-2.5	44.8	0.2	·	·
O=C(CN(C(=O)c1csnn1)c1cccc(Cl)c1)NC1CCCCC1	1.0	2.7	3.1	-0.6	-1.6	·
O=C(NC1CCCCC1)C1CCC(CNS(=O)(=O)c2cccc3nsnc23)CC1 (stereo not given)	0.8	24.6	6.4	0.2	3.0	·
CCOC(=O)CN(C(=O)Cn1nnc(-c2ccc(OC)cc2)n1)C(C(=O)NC1CCCC1)c1ccc(F)cc1 (stereo not given)	-8.3	6.0	-0.1	1.2	-3.6	·
Nc1nc(NCCO)nc(NC2CCCCC2)c1[N+](=O)[O-]	-2.0	10.0	57.2	-0.1	0.6	·
C=CCN(Cc1cccc(OC)c1OC)C(=O)Oc1ccccc1	-16.5	-19.2	·	0.4	-0.2	·
CC(C)(C)NC(=O)COc1coc(CN2CCN(Cc3ccccc3)CC2)cc1=O	5.1	1.5	16.9	0.6	·	·
COc1cccc(-c2sc3ccc(OC)cc3c2-c2ccc(OCCN(C)C)cc2)c1	103.8*	99.4*	·	2.4	3.2	30.2
N=c1n(Cc2ccccc2)c2ccccc2n1CC(O)COc1ccc(Cl)cc1Cl (stereo not given)	·	100.3*	90.1*	·	·	100.2*	FLuc counter=61.5*

Screening data deposited in PubChem by several laboratories.
